Source: PubChem BioAssay (National Center for Advancing Translational Sciences (NCATS))
An excerpt weighted towards active compounds, which were near 21% of everything screened.
Pf growth 96h – P. falciparum growth inhibition at 96 hour, primary screen for plastid delayed-death inhibitors | AID 504834 | Potency, µM (doses to about 28.7 µM), without a hit: at the top dose activity change, negative = inhibition, usual class: inhibitors | actives 6.9% (n = 320,000) | P. falciparum luciferase reporter growth, 96 h; also: potency is read from the fitted curve at half-maximal effect; % is scaled to controls: 0 for no effect and ±100 for the full control effect
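Compounds incubated with erythrocytes infected by luciferase-expressing P. falciparum (2% hematocrit, 0.05% parasitemia final) for 96 hours, 37 C in 5% CO2. Growth inhibition scored as decreased luciferase luminescence.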
HCV inh – blocks hepatitis C virus | Huh7.5.1 HCVcc-Cre infection, luciferase reporter, 44 h | actives 3.4% (n = 340,000) | Potency, µM (titrated, usually from 41.8 µM), for the others: top-dose activity change, negative = inhibition, hits mostly inhibitors; also: potency is read from the fitted curve at half-maximal effect; % is scaled to controls: 0 for no effect and ±100 for the full control effect
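Cells (1,000/well) were plated 4 h before compound, then infected with HCVcc-Cre virus (~0.5 moi). After 44 h further culture, infection was read as luciferase luminescence following a 15 min substrate incubation at room temperature.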
Shiga inhibitor – blocks Shiga toxin action in Vero cells; Vero cells, Shiga toxin protein synthesis inhibition reporter; AID 2315; inhibition, % at 38.7 µM; actives 9.2% (n = 290,000); in the data active = inhibition mostly above about 28%, no sharp cut-off; inactive = mostly below about 43%; also: 0% is about no effect
Pf growth 48h – inhibits P. falciparum growth in the first generation, 48 h; P. falciparum luciferase growth in erythrocytes, 48 h; Potency, µM (top dose mostly 28.7 µM), without a hit: at the highest dose activity change, negative = inhibition, hits mostly inhibitors; actives 5.9% (n = 310,000); AID 504832; also: potency is read from the fitted curve at half-maximal effect; % is scaled to controls: 0 for no effect and ±100 for the full control effect
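Read-out is firefly luciferase luminescence from an integrated reporter in P. falciparum, so falling signal marks reduced parasite growth. Infected erythrocytes were at 2% hematocrit and 0.1% parasitemia (final) in Albumax-supplemented RPMI 1640.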
CHX counter – affects cycloheximide protein synthesis inhibition readout, counter-screen; cell reporter, cycloheximide protein synthesis inhibition counterscreen; max response, %; actives 12% (n = 300,000); in the data active = max response mostly above about 13%, no sharp cut-off; inactive = mostly below about 14%; also: read at 38.3 µM for the half of the compounds with a filed dose; 0% is about no effect
AMA1-RON2 inh – disrupts binding of P. falciparum AMA1 to RON2; AID 720542; AlphaScreen AMA1-biotinylated RON2 peptide binding; Potency, µM (highest dose often 58.2 µM), for the others: top-dose activity change, negative = inhibition, usual class: inhibitors; actives 0.2% (n = 360,000);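 also: potency is read from the fitted curve at half-maximal effect; 0% = vehicle wells and -100% = peptide control; nearly all actives have a fitted effect of over 45% in size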
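AMA1 (3D7) with his tag at 25 nM final met compounds first, then biotinylated RON2 peptide at 25 nM; detection used donor plus acceptor beads, 10 µg/mL apiece, read by AlphaScreen after 30 min at room temperature.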
Active calls of the source: *; u = inconclusive; x = not tested or not shown. Unless noted, calls follow the shape of the dose curve; as a rule, active = well fitted curve in the direction sought with a large enough effect; inconclusive = small, poorly fitted or top-dose-only effect, or another doubt; inactive = no such curve, though single readings can be large; an effect the other way counts as inactive or inconclusive.

SMILES | Pf growth 96h | HCV inh | Shiga inhibitor | Pf growth 48h | CHX counter | AMA1-RON2 inh
Cc1ccsc1-c1nc(CN2CCCC2c2ccc(F)cc2)c(C)o1 (centres undefined) | 4% | -1% | 20 | u | -3 | -10%
CCN(CC(=O)Nc1ccc(S(=O)(=O)N2CCCCC2)cc1)Cc1ccccc1 | u | u | x | u | x | -13%
CCN(CC)c1ccc(CNCCc2ccccc2F)cc1 | 9.3µM* | u | -18 | -11% | -3 | u
COc1c(C)cc(C(=O)C2CCCN(C(=O)c3cc4nc(C)cc(C)n4n3)C2)cc1C (centres undefined) | u | 7% | 25* | u | 7 | -8%
COc1ccc(C(=O)N(c2ccccc2)c2nccc3ccccc23)cc1OC | x | 1.8µM* | x | x | x | 6%
NC(=O)Cn1nnc(-c2ccc(NC(=O)c3ccc(F)cc3)cc2)n1 | u | 18% | 70* | 20% | 27* | -8%
CC(C)(C)c1ccc(C(=O)N2CCC2(C)C(=O)NCc2ccc3c(c2)OCO3)cc1 (centres undefined) | x | x | x | x | x | -11%
CCOC(=O)C(C)Sc1nc2c([nH]c3ccccc32)c(=O)n1C (centres undefined) | 4% | 10µM* | 15 | u | -1 | -10%
CN1C(CCl)Nc2cc(Cl)c(S(N)(=O)=O)cc2S1(=O)=O (centres undefined) | 12µM* | 25% | x | -20% | x | 1%
CCc1c(-c2ccccc2)nc2sc3c(c2c1N)CCCC3 | u | 25µM* | 64 | -11% | 19* | -3%
COC(=O)c1sc(-c2ccc(C(C)(C)C)cc2)cc1NC(=O)c1ccccc1C(=O)O | 11% | -7% | 84* | 8% | 44* | 6%
CCCCNC(=S)N/N=C/C1=CCC2CC1C2(C)C (centres undefined) | 12µM* | u | 10 | 9.3µM* | 8 | 14%
CCc1ccccc1NC(=O)/C(=C/c1ccco1)c1ccccc1 | 1.9µM* | u | -4 | x | 8 | -20%
c1cc(CNC23CC4CC(CC(C4)C2)C3)ccn1 | 1.9µM* | 22% | 12 | 12% | 8 | 19%
CCCCCc1ccc(C2=NNC(=O)CC2)cc1 | u | 15% | x | 59% | 14* | -2%
O=C1Nc2ccccc2N=C(c2ccc3c(c2)OCO3)C1N(C(=O)c1ccc2ccccc2c1)C1CC1 (centres undefined) | x | x | x | x | x | -10%
CCOP(=O)(OCC)C(Cc1ccc(OC)c(OC)c1)N=C(c1ccccc1)c1ccccc1 (centres undefined) | x | x | x | x | x | -7%
Fc1ccc(CNc2ncnc3c2cnn3-c2ccccc2)cc1 | 20% | u | 22 | -5% | 17 | -3%
Fc1ccccc1/C=N/Nc1nc2ccccc2o1 | u | 4% | 79* | 144% | 50* | 34%
COc1ccc(C2CC(c3ccc4ccccc4c3)=NN2C(=O)CSc2ncccn2)cc1 (centres undefined) | 10µM* | 0% | 43* | u | 15* | -3%
COC(=O)[C@@H]1OC(c2ccccc2)O[C@H]1C(=O)OC | x | x | -3 | x | -6 | x
CC(=O)Nc1ccc(OC(=O)c2cc3ccccc3oc2=O)cc1 | 12µM* | 5% | 12 | 19% | 7 | 1%
COc1ccc(CN2CCN(CCc3ccccc3)C(CCO)C2)cc1Cn1cncn1 (centres undefined) | u | -19% | -21 | 5.2µM* | -1 | -10%
CN(C(=O)c1ccc(COc2ccccc2Cl)o1)c1ccccc1 | u | u | 17 | u | 15 | 16%
C#CCOCCOCCOCCNc1nc(N2CCOCC2)nc(N2CCN(C(=O)[C@H](Cc3cc4ccccc4[nH]3)n3cc([C@@H](N)CC(C)C)nn3)CC2)n1 | 4.1µM* | -3% | -14 | 2.3µM* | 1 | -8%
SMILES | Pf growth 96h | HCV inh | Shiga inhibitor | Pf growth 48h | CHX counter | AMA1-RON2 inh
CC1CC(C)CN(C(=O)C2CCN(S(=O)(=O)c3cccs3)CC2)C1 (centres undefined) | -13% | u | -7 | -5% | -4 | 17%
NNC(=O)COc1ccc(-c2nccc(-c3ccc(F)cc3)n2)cc1 | 12µM* | -28% | -4 | u | 1 | 74%
CCCCOCCCNC(=O)C[C@@H]1C[C@@]2(C(=O)OCC)CCC=C2N(Cc2cccc3ccccc23)C1=O | x | x | x | x | x | -8%
Cn1c(SCc2cccc(F)c2)nnc1-c1ccncc1 | u | 15% | -8 | u | -2 | 1%
Oc1ccc2ccccc2c1/C=N/Nc1ccccc1 | u | -15% | 3 | -10% | 3 | -3%
O=C(CSc1nc(Cc2ccccc2)nc2ccccc12)c1ccc2c(c1)OCCO2 | u | u | 24 | 9.3µM* | 1 | 22%
CCOc1cccc(CN2CCCC(N3CCc4cc(OC)c(OC)cc4C3)C2)c1O (centres undefined) | u | -23% | -5 | u | 3 | 54%
Cn1cccc1-c1nc2ccc(NC(=O)c3ccccc3)cc2[nH]1 | 81% | u | 36* | 17% | 20* | -7%
O=C(N/N=C/c1ccco1)c1cc(C2CC2)[nH]n1 | 78% | 1% | 118* | 90% | 35* | 34%
O=C(CNC(=O)c1ccc(F)cc1)c1ccc(Cl)cc1 | -7% | u | 69* | u | 46* | 17%
CCCNC(=O)C1CCC(CNS(=O)(=O)c2ccc3c(c2)CC(C)N3C(C)=O)CC1 (centres undefined) | -2% | 7% | -6 | -7% | -1 | 14%
COc1ccccc1/C=C\C(=O)NCC(=O)N/N=C(/C)c1cccc([N+](=O)[O-])c1 | 1% | u | 8 | -2% | 9 | 3%
Cc1nnsc1-c1nnc(SCC(=O)c2ccccc2)n1C1CC1 | u | -10% | 13 | -18% | 12 | 7%
Cc1ccc(CNC(=O)CNC(=S)N(Cc2ccccc2)Cc2cccnc2)cc1 | u | -16% | -14 | -15% | -2 | -3%
O=C(Nc1nc2c(s1)CCCC2)c1ccc2ncsc2c1 | u | u | 67* | -61% | 41* | -16%
CCCSc1nnc(CNC(=O)C23CC4CC(CC(C4)C2)C3)n1Cc1ccccc1 | u | -9% | -9 | 13µM* | -5 | 10%
COc1ccc(-c2nn(C)c3sc(C(=O)NCc4ccco4)cc23)cc1OC | 0% | u | -14 | 0% | -3 | 8%
CCN1CCC(Nc2ccnc3cc(Cl)ccc23)CC1 | 0.0041µM* | -2% | 3 | 0.033µM* | -1 | 5%
COc1ccc(CCC(=O)Nc2nnc(C(C)(C)C)s2)cc1 | u | 7% | 14 | 19% | -3 | -2%
CC(C)(C)C1CCc2c(sc(NC(=O)c3ccncc3)c2C(N)=O)C1 (centres undefined) | 51% | u | 11 | -11% | 16* | 8%
CCCCn1c(N)c(N(CCOC)C(=O)c2c(CC)noc2C)c(=O)[nH]c1=O | u | 12% | x | u | x | 5%
COc1c(C)cc(C(=O)C2CCCN(C(=O)c3csc(C)n3)C2)cc1C (centres undefined) | 14% | u | -8 | 12% | -3 | -8%
CCOc1ccccc1NC(=O)CCS(=O)(=O)c1cccc2nonc12 | u | -19% | -17 | -4% | -2 | -13%
CC1Cc2ccccc2N1C(=O)CCn1c(=O)sc2ccccc21 (centres undefined) | u | -18% | 59 | u | 12* | 6%
N#Cc1ccc(NC(=S)N2CCC3CC2c2cc(-c4ccc5c(c4)OCO5)ccc23)cc1 (centres undefined) | x | x | x | x | x | 39%
